Measured values reported in PubChem BioAssay AID1159580 (chemical genetic matrix, 2015).
“And” between values parts separate entries of the source, which are not always exact repeats. Equal entries are not always repeated. The whole screen tested about 5,500 compounds, of which about 2,000 (36%) were called active. Another 18% or so got no clear call; they are omitted. This is one part of the list. Values without a mark were called inactive. No stated cut-off is given here; in the data, active means normalized growth mostly below about 0.91 (no sharp cut-off); inconclusive means no clear call, values can overlap the other calls; inactive means mostly above about 0.92.

Assay: chemical genetic growth profiling, strain panel (AID 1159580);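 further: tested at 20 µM; growth read once vehicle control cultures reached saturation at 30 °C; 1 = growth at the plate median or of vehicle wells; lower values mean less growth of the strain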
Details: growth OD
[1] = S. cerevisiae deletion strains, locus YAL013W, strain DEP1, active compounds read low
[2] = S. cerevisiae deletion strains, locus YBR229C, strain ROT2, active compounds read low
[3] = S. cerevisiae deletion strains, locus YDL101C, strain DUN1, active compounds read low
[4] = S. cerevisiae deletion strains, locus YDL134C, strain PPH21, active compounds read low
[5] = S. cerevisiae deletion strains, locus YDR150W, strain NUM1, active compounds read low
[6] = S. cerevisiae deletion strains, locus YEL061C, strain CIN8, active compounds read low
[7] = S. cerevisiae deletion strains, locus YGR078C, strain PAC10, active compounds read low
[8] = S. cerevisiae deletion strains, locus YGR229C, strain SMI1, active compounds read low
[9] = S. cerevisiae deletion strains, locus YHR030C, strain SLT2, active compounds read low
[10] = S. cerevisiae deletion strains, locus YJR043C, strain POL32, active compounds read low
[11] = S. cerevisiae deletion strains, locus YJR075W, strain HOC1, active compounds read low
[12] = S. cerevisiae deletion strains, locus YLR039C, strain RIC1, active compounds read low
[13] = S. cerevisiae deletion strains, locus YLR262C, strain YPT6, active compounds read low
[14] = S. cerevisiae deletion strains, locus YMR263W, strain SAP30, active compounds read low
[15] = S. cerevisiae deletion strains, locus YMR307W, strain GAS1, active compounds read low
[16] = S. cerevisiae deletion strains, locus YNL128W, strain TEP1, active compounds read low
[17] = S. cerevisiae deletion strains, locus YNL153C, strain GIM3, active compounds read low
[18] = S. cerevisiae deletion strains, locus YNL322C, strain KRE1, active compounds read low
[19] = S. cerevisiae deletion strains, locus YOL006C, strain TOP1, active compounds read low
[20] = S. cerevisiae deletion strains, locus YPL055C, strain LGE1, active compounds read low
[21] = S. cerevisiae deletion strains, locus YPL241C, strain CIN2, active compounds read low
[22] = S. cerevisiae deletion strains, locus YAL040C, strain CLN3, active compounds read low
[23] = S. cerevisiae deletion strains, locus YCL061C, strain MRC1 (second series), active compounds read low
[24] = S. cerevisiae deletion strains, locus YDR363W, strain ESC2, active compounds read low
[25] = S. cerevisiae deletion strains, locus YER002W, strain NOP16, active compounds read low
[26] = S. cerevisiae deletion strains, locus YNL175C, strain NOP13, active compounds read low
[27] = S. cerevisiae deletion strains, locus YNL197C, strain WHI3, active compounds read low
[28] = S. cerevisiae deletion strains, locus YNL224C, strain SQS1, active compounds read low
[29] = S. cerevisiae deletion strains, locus YOR083W, strain WHI5 (second series), active compounds read low

Cc1ccc(O)c(C(CCN(C(C)C)C(C)C)c2ccccc2)c1 (stereo not given)
normalized growth [1]: 1.01
normalized growth (S. cerevisiae deletion strains, locus YBR021W, strain FUR4, active compounds read low): 1
normalized growth [2]: 1.01
normalized growth (S. cerevisiae deletion strains, locus YCL029C, strain bik1, active compounds read low): 0.998
normalized growth (S. cerevisiae deletion strains, locus YDL035C, strain GPR1, active compounds read low): 1.01
normalized growth (S. cerevisiae deletion strains, locus YDL074C, strain BRE1, active compounds read low): 1.03
normalized growth [3]: 1.01
normalized growth [4]: 1.02
normalized growth (S. cerevisiae deletion strains, locus YDL185W, strain tfp1, active compounds read low): 0.989
normalized growth (S. cerevisiae deletion strains, locus YDL192W, strain arf1, active compounds read low): 1
normalized growth (S. cerevisiae deletion strains, locus YDR101C, strain arx1, active compounds read low): 0.988
normalized growth [5]: 1.01
normalized growth (S. cerevisiae deletion strains, locus YDR162C, strain NBP2, active compounds read low): 1
normalized growth (S. cerevisiae deletion strains, locus YDR318W, strain mcm21, active compounds read low): 0.991
normalized growth (S. cerevisiae deletion strains, locus YDR388W, active compounds read low): 0.983
normalized growth (S. cerevisiae deletion strains, locus YDR502C, strain sam2, active compounds read low): 0.996
normalized growth [6]: 1.01
normalized growth (S. cerevisiae deletion strains, locus YER110C, active compounds read low): 0.995
normalized growth (S. cerevisiae deletion strains, locus YER155C, strain BEM2, active compounds read low): 1.01
normalized growth (S. cerevisiae deletion strains, locus YER167W, strain BCK2, active compounds read low): 0.994
normalized growth (S. cerevisiae deletion strains, locus YGL078C, strain dbp3, active compounds read low): 0.996
normalized growth (S. cerevisiae deletion strains, locus YGL086W, strain mad1, active compounds read low): 0.995
normalized growth (S. cerevisiae deletion strains, locus YGL248W, strain PDE1, active compounds read low): 1
normalized growth [7]: 1.01
normalized growth (S. cerevisiae deletion strains, locus YGR135W, strain pre9, active compounds read low): 0.985
normalized growth [8]: 0.995
normalized growth (S. cerevisiae deletion strains, locus YGR252W, strain gcn5, active compounds read low): 1
normalized growth [9]: 1.01 and 1.03
normalized growth (S. cerevisiae deletion strains, locus YHR079C, strain IRE1 (second series), active compounds read low): 0.988
normalized growth (S. cerevisiae deletion strains, locus YHR079C, strain IRE1, active compounds read low): 0.981
normalized growth (S. cerevisiae deletion strains, locus YHR094C, strain hxt1, active compounds read low): 0.987
normalized growth (S. cerevisiae deletion strains, locus YHR129C, strain ARP1, active compounds read low): 1.02
normalized growth (S. cerevisiae deletion strains, locus YHR200W, strain rpn10, active compounds read low): 0.982
normalized growth (S. cerevisiae deletion strains, locus YIL066C, strain RNR3, active compounds read low): 1.02
normalized growth (S. cerevisiae deletion strains, locus YIL073C, strain SPO22, active compounds read low): 0.967
normalized growth (S. cerevisiae deletion strains, locus YIL125W, strain kgd1, active compounds read low): 0.985
normalized growth (S. cerevisiae deletion strains, locus YIR030C, strain dcg1, active compounds read low): 0.993
normalized growth (S. cerevisiae deletion strains, locus YJL095W, strain BCK1, active compounds read low): 1.01
normalized growth (S. cerevisiae deletion strains, locus YJL134W, strain LCB3, active compounds read low): 1
normalized growth (S. cerevisiae deletion strains, locus YJL168C, strain set2, active compounds read low): 0.99
normalized growth (S. cerevisiae deletion strains, locus YJL187C, strain SWE1 (second series), active compounds read low): 1.01
normalized growth [10]: 1
normalized growth (S. cerevisiae deletion strains, locus YJR066W, strain TOR1, active compounds read low): 0.958
normalized growth [11]: 1
normalized growth (S. cerevisiae deletion strains, locus YKL009W, strain mrt4, active compounds read low): 1
normalized growth (S. cerevisiae deletion strains, locus YKL068W, active compounds read low): 0.986
normalized growth (S. cerevisiae deletion strains, locus YKL085W, strain MDH1 (second series), active compounds read low): 0.99
normalized growth (S. cerevisiae deletion strains, locus YKL085W, strain MDH1, active compounds read low): 0.99
normalized growth (S. cerevisiae deletion strains, locus YKL190W, strain CNB1, active compounds read low): 1.01
normalized growth (S. cerevisiae deletion strains, locus YKR001C, strain vps1, active compounds read low): 0.999
normalized growth [12]: 1.06
normalized growth (S. cerevisiae deletion strains, locus YLR058C, strain SHM2, active compounds read low): 1.01
normalized growth (S. cerevisiae deletion strains, locus YLR102C, strain apc9, active compounds read low): 0.992
normalized growth (S. cerevisiae deletion strains, locus YLR113W, strain HOG1, active compounds read low): 1.03
normalized growth [13]: 1.05
normalized growth (S. cerevisiae deletion strains, locus YLR268W, strain sec22, active compounds read low): 0.984
normalized growth (S. cerevisiae deletion strains, locus YLR330W, strain CHS5, active compounds read low): 1.01
normalized growth (S. cerevisiae deletion strains, locus YLR342W, strain FKS1 (second series), active compounds read low): 1.01
normalized growth (S. cerevisiae deletion strains, locus YLR371W, strain rom2, active compounds read low): 0.972
normalized growth (S. cerevisiae deletion strains, locus YLR418C, strain cdc73, active compounds read low): 0.982
normalized growth (S. cerevisiae deletion strains, locus YML016C, strain PPZ1, active compounds read low): 1.02
normalized growth (S. cerevisiae deletion strains, locus YML032C, strain rad52, active compounds read low): 0.986
normalized growth (S. cerevisiae deletion strains, locus YML124C, strain tub3, active compounds read low): 0.991
normalized growth (S. cerevisiae deletion strains, locus YMR078C, strain ctf18, active compounds read low): 0.978
normalized growth (S. cerevisiae deletion strains, locus YMR223W, strain ubp8, active compounds read low): 0.996
normalized growth [14]: 1.01
normalized growth [15]: 0.993
normalized growth (S. cerevisiae deletion strains, locus YNL067W, strain RPL9B, active compounds read low): 1.01
normalized growth [16]: 1
normalized growth [17]: 1.01
normalized growth (S. cerevisiae deletion strains, locus YNL183C, strain NPR1, active compounds read low): 0.961
normalized growth (S. cerevisiae deletion strains, locus YNL233W, strain BNI4, active compounds read low): 1.01
normalized growth (S. cerevisiae deletion strains, locus YNL250W, strain rad50, active compounds read low): 0.981
normalized growth (S. cerevisiae deletion strains, locus YNL271C, strain bni1, active compounds read low): 0.997
normalized growth (S. cerevisiae deletion strains, locus YNL298W, strain CLA4, active compounds read low): 0.974
normalized growth (S. cerevisiae deletion strains, locus YNL307C, strain MCK1, active compounds read low): 0.996
normalized growth [18]: 1
normalized growth (S. cerevisiae deletion strains, locus YNR052C, strain pop2, active compounds read low): 0.988
normalized growth [19]: 1.05
normalized growth (S. cerevisiae deletion strains, locus YOL012C, strain htz1): 0.768
normalized growth (S. cerevisiae deletion strains, locus YOL147C, strain pex11, active compounds read low): 0.986
normalized growth (S. cerevisiae deletion strains, locus YOR061W, strain CKA2, active compounds read low): 1.02
normalized growth (S. cerevisiae deletion strains, locus YOR069W, strain VPS5, active compounds read low): 1.01
normalized growth (S. cerevisiae deletion strains, locus YOR136W, strain idh2, active compounds read low): 0.983
normalized growth (S. cerevisiae deletion strains, locus YOR144C, strain elg1, active compounds read low): 0.981
normalized growth (S. cerevisiae deletion strains, locus YOR184W, strain ser1, active compounds read low): 1
normalized growth (S. cerevisiae deletion strains, locus YOR231W, strain MKK1, active compounds read low): 1
normalized growth (S. cerevisiae deletion strains, locus YOR316C, strain cot1, active compounds read low): 0.985
normalized growth [20]: 1.01
normalized growth [21]: 1.01
normalized growth (S. cerevisiae deletion strains, locus YPL256C, strain CLN2, active compounds read low): 0.992
normalized growth (S. cerevisiae deletion strains, locus YPR119W, strain clb2, active compounds read low): 0.98
normalized growth (S. cerevisiae deletion strains, locus YPR141C, strain kar3, active compounds read low): 0.985
normalized growth (S. cerevisiae deletion strains, locus YPR163C, strain tif3, active compounds read low): 0.977
normalized growth (S. cerevisiae deletion strains, locus YPR167C, strain met16, active compounds read low): 0.988
normalized growth (S. cerevisiae deletion strains, strain wtn01, active compounds read low): 0.988
normalized growth (S. cerevisiae strains, strain wild type, active compounds read low): 1

COc1ccc(/C=C2/C(=O)N(c3cccc(Cl)c3)N=C2C)cc1
normalized growth [1]: 0.983
normalized growth [2]: 0.963
normalized growth [3]: 1
normalized growth [4]: 0.991
normalized growth [5]: 1
normalized growth [6]: 0.964
normalized growth [7]: 0.962
normalized growth [9]: 0.53 (active)
normalized growth (S. cerevisiae deletion strains, locus YHR087W, strain rtc3, active compounds read low): 0.866 (active)
normalized growth (S. cerevisiae deletion strains, locus YJL187C, strain SWE1, active compounds read low): 0.921 (active)
normalized growth [10]: 1.03
normalized growth [11]: 0.934
normalized growth [12]: 0.62 (active)
normalized growth (S. cerevisiae deletion strains, locus YLR058C, strain SHM2 (second series), active compounds read low): 0.963
normalized growth (S. cerevisiae deletion strains, locus YLR085C, strain ARP6, active compounds read low): 0.744 (active)
normalized growth [13]: 0.699 (active)
normalized growth (S. cerevisiae deletion strains, locus YML094W, strain GIM5, active compounds read low): 0.865 (active)
normalized growth (S. cerevisiae deletion strains, locus YMR219W, strain ESC1, active compounds read low): 0.938 (active)
normalized growth [14]: 0.989
normalized growth [17]: 0.999
normalized growth (S. cerevisiae deletion strains, locus YNL298W, strain CLA4 (second series), active compounds read low): 0.839
normalized growth [18]: 0.973
normalized growth (S. cerevisiae deletion strains, locus YNR030W, strain Alg12, active compounds read low): 0.88 (active)
normalized growth [19]: 0.849
normalized growth [20]: 0.961
normalized growth [21]: 0.897
normalized growth (S. cerevisiae deletion strains, locus YPR135W, strain CTF4, active compounds read low): 0.599 (active)

Cn1c(=O)c2c(nc(/C=C/c3cccc(Cl)c3)n2C)n(C)c1=O
normalized growth [22]: 0.996
normalized growth [23]: 0.981
normalized growth [24]: 1.05
normalized growth [25]: 1.01
normalized growth [8]: 0.996
normalized growth [16]: 0.993
normalized growth [17]: 0.946
normalized growth [26]: 0.969
normalized growth [27]: 0.954
normalized growth [28]: 0.995
normalized growth [18]: 1.02
normalized growth [29]: 0.964
normalized growth [20]: 1.03
normalized growth [21]: 0.995

Cn1cc(C(=O)OCC2CCN(CCNS(C)(=O)=O)CC2)c2ccccc21
normalized growth [22]: 1
normalized growth [23]: 1.01
normalized growth [5]: 1.01
normalized growth [24]: 1
normalized growth [25]: 1.01
normalized growth [15]: 1
normalized growth [16]: 1.03
normalized growth [17]: 1.04
normalized growth [26]: 1.05
normalized growth [27]: 1.06
normalized growth [28]: 1.05
normalized growth [29]: 1.03
